# The campaign covered roughly 1,200 compounds. About 360 (30%) were called active. How the calls were made is not given here. These entries were drawn from the full list. Measured potencies and affinities stand elsewhere.
# Test: bacterial growth inhibition, dose response, counter-screen, BacTiter-Glo luminescence, cherry-picked samples (AID 504843)
# Conditions: BacTiter-Glo ATP luminescence; series mostly up to 15 µM
row,Compound,outcome
1,O=C(Cc1ccccc1)Nc1ccc2oc(=O)ccc2c1,inactive
2,COc1cccc(-c2nn(-c3ccccc3)cc2CN(C)C(C)c2ccncn2)c1 (configuration not stated),inactive
3,O=S(=O)(N1CCCCC1)N1CCN(c2ccccc2F)CC1,inactive
4,CCOC(=O)c1cnn(-c2cc(C)c3ccccc3n2)c1N,inactive
5,O=C(CSc1cccc2cccnc12)N/N=C/c1ccncc1,inactive
6,CCn1nc(-c2ccccc2)c2nc3ccccc3nc21,inactive
7,Cc1cc(C(F)F)n2nc(C(=O)Nc3c(F)cc(F)cc3Br)nc2n1,inactive
8,CC(C)N(c1ccccc1)c1ccc(NC(=O)COC(=O)CCN2C(=O)c3cccc([N+](=O)[O-])c3C2=O)cc1,inactive
9,Cn1c(N)c(C(=O)COC(=O)c2nc(Cl)ccc2Cl)c(=O)n(C)c1=O,inactive
10,CN1CCCC(OC(=O)CCCCC(=O)OC2CCCN(C)C2)C1 (configuration not stated),inactive
11,O=C(NCc1cccs1)Nc1cccc(Cl)c1,inactive
12,O=C(CN1CCC(c2nc3ccccc3s2)CC1)NCc1cccs1,inactive
13,COc1cc(/C=C2\C(=N)N3N=C(S(C)(=O)=O)SC3=NC2=O)ccc1OS(=O)(=O)c1ccc(C)cc1,inactive
14,COc1ccccc1NC(=O)C1=C(C)Nc2ncnn2C1c1ccc(C)o1 (configuration not stated),inactive
15,Cc1cc(C(=O)CSc2nnc(-c3ccc4c(c3)OCO4)o2)c(C)n1-c1ccc(F)cc1,inactive
16,Cc1cccc2c1cnn2C(=O)CCC(=O)N1CC(C)CC(C)C1 (configuration not stated),inactive
17,CCC(C)N1CCC2(CC1)N=c1c(c3c4c5c(C)c(O)c3c(O)c1=NC(=O)C(C)=CC=C[C@H](C)[C@H](O)[C@@H](C)[C@@H](O)[C@@H](C)[C@H](OC(C)=O)[C@H](C)[C@@H](OC)C=CO[C@@](C)(O5)C4=O)N2 (some centres not stated),inactive
18,O=C(Nc1ccncc1)c1ccc(Cl)c(Cl)c1,inactive
19,O=C(Nc1cccc(NC(=O)c2cccnc2)c1)c1ccccc1,inactive
20,NC(=O)C1CCN(C(=O)c2ccco2)CC1,inactive
21,Cc1ccc2c(C)nc(/N=C(\N)NC(=O)N3c4ccccc4Sc4ccccc43)nc2c1,inactive
22,CNC(=O)C(=O)NCCN1CCN(S(=O)(=O)c2ccc3ccccc3c2)CC1,inactive
23,O=C(CCc1nnc2ccc(NCc3ccco3)nn12)N1CCN(c2ccccc2)CC1,inactive
24,O=C(CCSc1ccccc1)N1CCN(C(=O)c2ccco2)CC1,inactive
25,CC(=O)c1ccc(-c2cccc(-c3nc4ccccn4c3NC3CCCCC3)c2)cc1,inactive
26,CCOC(=O)c1sc(NC(=O)CCN2C(=O)c3cccc([N+](=O)[O-])c3C2=O)c(C(=O)OCC)c1C,inactive
27,C#CCn1c(O)c(N=NC(=O)C(O)c2ccccc2)c2ccccc21 (configuration not stated),inactive

# From PubChem BioAssay AID504843 (Broad Institute, 2011)
